# Shh pathway inh: Hedgehog pathway signaling inhibitors, primary screen, luminescence, Shh-LIGHT2 cells, Gli-luciferase; inhibition, % (no concentration beside the values); Shh-LIGHT2 Gli-luciferase reporter, 30 h; 22,000 tested, 2.1% active; AID 2313, 2010;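 active means mean inhibition across valid replicates above about 65%, limit read from the data; inconclusive means mean under the limit, yet half or more replicates past it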;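 further: pathway switched on by Shh-conditioned medium diluted 1 in 25 in low serum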
# MITF inhib: inhibitors of MITF, primary screen, MITF inhibitor project, cell-based, luminescence; inhibition, % (test concentration not listed); TRPM1 promoter luciferase, 24 h; 37,000 tested, 0.28% active; in the data active means inhibition above about 85%; inconclusive means no clear call, values can overlap the other calls; inactive means below about 68%;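 further: human melanocyte line stably carrying TRPM1 promoter luciferase reporter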
# NOMO-1 viab: NOMO-1 AML cell viability reduction, primary screen, STK33 inhibitor project, CellTiter-Glo luminescence; inhibition, % (concentration not given with the values); 37,000 tested, 7.5% active; NOMO-1 AML viability, 72 h; in the data active means inhibition above about 80%; inconclusive means no clear call, values can overlap the other calls
# * = called active by the depositor; ? = inconclusive; . = not tested or not shown. An excerpt weighted towards active compounds, which were near 8.1% of everything screened.
SMILES,Shh pathway inh,MITF inhib,NOMO-1 viab
O=C(COc1ccc(Cl)cc1C1C2=C(CCCC2=O)NC2=C1C(=O)CCC2)Nc1ccc(Cl)cc1,.,27.2,115.6*
C[C@H](CO)N1C[C@H](C)[C@H](CN(C)S(C)(=O)=O)Oc2c(NS(C)(=O)=O)cccc2C1=O,-21.5,-0.6,-10.4
COc1ccc(NC(=O)Nc2ccc3c(c2)CC(=O)N([C@@H](C)CO)C[C@H](C)[C@H](CN(C)S(=O)(=O)c2ccc(C)cc2)O3)cc1,-23.1,42.4,128.0*
CCn1c(SCC(=O)Nc2ccc(Cl)c(Cl)c2)nnc1-c1cc2cccc(OC)c2o1,.,35.9,99.8*
O=C(CSc1nc(-c2ccccc2)cs1)Nc1ccccc1C(F)(F)F,.,-7.1,11.7
COc1ccc(N(CC(=O)Nc2ccc(I)cc2)S(C)(=O)=O)cc1Cl,.,8.0,10.2
Cc1sc2nc(SCCC(=O)NC3CCCCC3)[nH]c(=O)c2c1C,.,-0.2,-2.9
Cc1cc(C)c(S(=O)(=O)N2CCN(CC(O)COc3ccc4ccccc4c3)CC2)c(C)c1 (centres undefined),.,43.4,22.8
C[C@@H]1CN([C@@H](C)CO)C(=O)Cc2cc(NC(=O)Cc3cn(C)c4ccccc34)ccc2O[C@@H]1CN(C)C(=O)Nc1ccc(C(F)(F)F)cc1,-4.6,47.3,45.9
C=C1C(=O)[C@@]23CCC4[C@](C)(C(=O)O)CCC[C@@]4(C)[C@@H]2CC[C@@H]1C3 (some centres undefined),-10.0,.,.
C[C@H](CO)N1C[C@H](C)[C@@H](CN(C)Cc2ccccc2)Oc2c(NC(=O)c3ccc(-c4nccs4)cc3)cccc2C1=O,42.2,20.9,96.6*
Cc1cccc(Nc2ncnc(N)c2[N+](=O)[O-])n1,.,-37.2,0.8
CC1CCCCN1Cc1nc(N)nc(Nc2ccc3c(c2)OCCO3)n1 (centres undefined),.,-20.9,19.3
Cc1ccc(S(=O)(=O)N(C)C[C@H]2Oc3ccc(NS(=O)(=O)c4cccs4)cc3CC(=O)N([C@@H](C)CO)C[C@@H]2C)cc1,.,8.5,10.3
COc1ccc(S(=O)(=O)Nc2ccc3c(c2)C(=O)N([C@@H](C)CO)C[C@H](C)[C@@H](CN(C)Cc2ccc(C(=O)Nc4ccccc4N)cc2)O3)cc1,.,6.9,33.4
C[C@@H]1CN([C@H](C)CO)C(=O)Cc2cc(NC(=O)Nc3ccc(C(F)(F)F)cc3)ccc2O[C@@H]1CN(C)Cc1ccc(Oc2ccccc2)cc1,54.3,-1.0,115.1*
COc1ccc(S(=O)(=O)Nc2ccc3c(c2)CC(=O)N([C@@H](C)CO)C[C@H](C)[C@H](CN(C)Cc2ccc(-c4ccccc4)cc2)O3)cc1,-20.9,14.0,89.8*
O=C(Cn1cnc([N+](=O)[O-])n1)Nc1ccc(Cl)cc1C(F)(F)F,.,4.4,38.5
Cc1nc2c([nH]1)C1(CCC(c3ccccc3)CC1)C(C#N)=C(N)O2 (centres undefined),-18.0,3.4,27.2
COc1ccc(NC(=O)Nc2ccc3c(c2)CC(=O)N([C@H](C)CO)C[C@@H](C)[C@@H](CN(C)Cc2ccc(Oc4ccccc4)cc2)O3)cc1,?,14.3,?
C[C@H](CO)N1C[C@H](C)[C@H](CN(C)S(=O)(=O)c2ccc(Cl)cc2)Oc2ccc(NC(=O)Nc3ccccc3)cc2CC1=O,34.2,20.4,110.6*
O=C(Oc1c(CN2CCOCC2)cc(Cl)c2cccnc12)c1ccc([N+](=O)[O-])cc1,.,69.5,138.9*
Cc1ncc([N+](=O)[O-])n1Cc1n[nH]c(=S)n1C,.,-6.7,-9.1
COc1ccc(OC)c(NC(=O)c2c(NC(=O)c3ccccc3)sc3c2CCC(C)C3)c1 (centres undefined),.,-7.4,12.2
CCOc1ccc(C)cc1S(=O)(=O)NCc1ccco1,.,-17.5,7.4
SMILES,Shh pathway inh,MITF inhib,NOMO-1 viab
Cc1ccc([N+](=O)[O-])cc1N(CC(=O)Nc1ccc(I)cc1)S(C)(=O)=O,.,10.5,120.8*
COc1ccc(S(=O)(=O)N(C)C[C@H]2Oc3c(NS(=O)(=O)c4cccs4)cccc3C(=O)N([C@@H](C)CO)C[C@H]2C)cc1,-2.3,-5.4,6.3
COc1ccc(-c2coc3cc(O)ccc3c2=O)cc1,34.3,10.6,12.4
Cc1cc(O)c2c(c1)C(=O)c1cccc(O)c1C2=O,27.5,-0.5,15.6
C[C@@H]1CCCCO[C@H](CN(C)CC2CCCCC2)[C@@H](C)CN([C@H](C)CO)C(=O)c2cc(NC(=O)Nc3ccc(F)cc3)ccc2O1,-19.9,-10.2,65.7
Cc1c(Br)ccc(NC(=O)Cn2cnc3sc4c(c3c2=O)CCCC4)c1C,.,-28.3,3.6
S=C(NCc1ccco1)NCC1CC(c2ccccc2)=NO1 (centres undefined),.,-13.4,-42.8
C[C@H]1CN([C@@H](C)CO)C(=O)c2cc(NC(=O)Nc3ccc(C(F)(F)F)cc3)ccc2O[C@@H]1CN(C)Cc1ccncc1,35.0,-21.5,36.3
O=S(=O)(Nc1ncccn1)c1ccc(NC(=S)N2CCN(c3ncccn3)CC2)cc1,.,-14.9,2.7
C[C@H]1CN([C@@H](C)CO)C(=O)c2cccc(NC(=O)C3CC3)c2O[C@H]1CN(C)S(=O)(=O)c1ccc(Cl)cc1,89.7*,4.2,-8.1
C[C@H](CO)N1C[C@H](C)[C@H](CN(C)Cc2ccc(-c3ccccc3)cc2)Oc2ccc(NS(=O)(=O)c3ccc(F)cc3)cc2CC1=O,-8.0,0.4,94.5*
Cn1c(SCC(=O)Nc2c(F)cc(F)cc2Br)nnc1-c1cnccn1,.,-19.6,13.6
Cc1ccc(S(=O)(=O)N(C)C[C@H]2Oc3ccc(NC(=O)CCC(F)(F)F)cc3CC(=O)N([C@@H](C)CO)C[C@H]2C)cc1,.,5.0,1.6
Cc1ccc(S(=O)(=O)Nc2ccc3c(c2)CC(=O)N([C@H](C)CO)C[C@@H](C)[C@H](CN(C)S(=O)(=O)c2ccc(F)cc2)O3)cc1,0.2,-14.3,31.6
COc1ccc(/C=C2/C(=O)C(C)(C(C)C)CCC2C)cc1 (centres undefined),-19.9,-25.8,93.8*
CCOC(=O)c1cnc2c(OC)cccc2c1NC1CCCCC1,?,69.9,118.1*
O=C(Nc1ncnc2sc3c(c12)CCCCC3)c1ccc(F)cc1,.,0.8,108.9*
C#C[C@]1(O)CCC2C3CCc4cc(O)ccc4C3CC[C@@]21C (some centres undefined),-27.2,17.6,106.9*
O=C(CCN1C(=O)C2C3C=CC(C4CC34)C2C1=O)Oc1cccc2cccnc12 (centres undefined),.,-1.7,121.2*
CCc1ccc(-n2c(SCC(=O)Nc3cccc(C)c3)nnc2-c2ccccc2)cc1,.,62.7,71.2
Cc1noc(C)c1NC(=O)Nc1cccc2c1O[C@@H](CN(C)CC1CC1)[C@H](C)CN([C@H](C)CO)C2=O,-3.8,-6.3,6.7
C[C@@H]1CN([C@H](C)CO)C(=O)c2cccc(NC(=O)c3cnccn3)c2O[C@H]1CN(C)Cc1ccc(Cl)c(Cl)c1,-7.7,24.4,95.8*
Cn1c(SCC(=O)Nc2ccccc2C(F)(F)F)nnc1-c1ccco1,.,-15.2,-4.7
C[C@@H]1CN([C@@H](C)CO)C(=O)c2cccc(NC(=O)Nc3ccccc3)c2O[C@H]1CN(C)C(=O)Nc1ccc(F)cc1,0.9,-3.8,8.0

# Screens (PubChem)
